Compound activity (PubChem)
In the library only some 2.8% were active in any assay of this set; here they are far more common.
POLH inh – DNA polymerase eta (human) inhibition. Q9Y253. recombinant Pol eta, fluorescent DNA replication assay. Potency, µM (titrated, usually from 114 µM), usual class: inhibitors. 1.2% of 390,000 active. AID 588591
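Fluorescent replication assay: 50 nM final substrate added after a 15 min room-temperature compound preincubation with 10 nM enzyme. Signal taken at 0 min and again at 10 min.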
Pol iota inh – DNA polymerase iota (human) inhibition; Q9UNA4; 1% of 390,000 active; Pol iota fluorescent replication assay, 10 min; Potency, µM (doses to about 115 µM), usual class: inhibitors
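Fluorescent replication assay read twice, at 0 min and 10 min after adding 50 nM (final) substrate. Enzyme (10 nM) and compounds were first incubated 15 min at room temperature; enzyme-free buffer wells were negative controls.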
WRN helicase inh – WRN helicase (human) inhibition; Potency, µM (top dose mostly 114 µM), actives largely listed as inhibitors; AID 651768; WRN helicase unwinding, fluorescent forked duplex, kinetic; 0.46% of 360,000 active; Q14191; further: nearly all actives have a fitted effect of over 55% in size
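Primary qHTS, 1536-well format. 20 nM WRN + compound, 15 min RT; start with 100 nM forked fluorophore/quencher duplex, 2 mM ATP (final); kinetic read ex 525/em 598 nm.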
POLK inh – blocks human DNA polymerase kappa activity; purified Pol kappa, fluorescent DNA synthesis assay, 10 min; AID 588579; 0.53% of 400,000 active; Q9UBT6; Potency, µM (highest dose often 107 µM), hits mostly inhibitors
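Here, compound and 10 nM enzyme are combined for 15 min at room temperature; adding 50 nM substrate (final) starts DNA synthesis, tracked by fluorescence at 0 and 10 min against buffer-only wells.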
Pol beta inh – blocks human DNA polymerase beta activity; P06746; Pol beta primer extension/strand displacement, fluorescence kinetic; Potency, µM (series often up to 114 µM), hits mostly inhibitors; 1.3% of 340,000 active
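Preincubation: enzyme (10 nM) with compound, 15 min, RT. Reaction: substrate added to 50 nM final. Reads: 0 and 10 min. Analysis: normalized, Hill fit.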
PI5P4Ka inh – PI5P4K alpha (human) kinase inhibition; P48426; PI5P4Kalpha enzyme, ADP-Glo luminescence, 60 min; hits give low values; max response, %; 1.2% of 330,000 active; AID 652105; active means max response of -50% or lower; inconclusive means between -30% and -50%; inactive means -30% or higher; further: value at the top dose of about 77 µM
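ADP-Glo luminescence end-point after a 60 min room-temperature kinase reaction. PI5P4Kalpha and substrate in HEPES pH 7.4 buffer with EGTA, 0.1% CHAPS and 5% DMSO; ATP at 5 microM final.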
Numbers stand for hits; 0 = inactive; ? = inconclusive; - = no result shown; ! = not active in a repeat; [ ] = dose if it differs, or a comment. Unless noted, the call rests on the fitted dose curve; in most records, active means well fitted curve in the direction sought with a large enough effect; inconclusive means small, poorly fitted or top-dose-only effect, or another doubt; inactive means no such curve, though single readings can be large; an effect the other way counts as inactive or inconclusive.

SMILES	POLH inh	Pol iota inh	WRN helicase inh	POLK inh	Pol beta inh	PI5P4Ka inh
Cc1cccc(CN2CCC(CNC(=O)c3c(C)oc4ncnc(N5CCCCC5)c34)CC2)c1	0	0	-	0	0	-
CC1=C/C(=C(\c2ccc(O)c(C)c2)c2ccccc2S(=O)(=O)O)C=CC1=O	0	0	0	0	?	0
CCCS(=O)(=O)c1ncc(Cl)c(C(=O)Nc2sc3c(c2C(=O)NCC)CCCC3)n1	-	0	-	0	-	-
COCc1cc(O)c(O)c(O)c1-c1c(COC)cc(O)c(O)c1O	-	2.8µM	-	0.21µM	-	-
COc1ccccc1/C=C/C=N/n1c(-c2n[nH]c3c2CCC3)n[nH]c1=S	?	0	0	0	7.94µM	?
O=C1c2cccnc2C(Nc2ccccc2)N1Cc1ccco1 (centres undefined)	0	13µM	0	0	0	-
COc1cc(NC(=O)c2cnc(N)s2)cc(C(=O)Nc2cccc(C(F)(F)F)c2)c1	0	2.24µM	0	0	0	0
Cc1cccc(N=C2C(=O)Nc3c(Cl)cccc32)c1	0	?	0	0	0	0
CCOC(=O)C1CCN(C(=O)Cn2ncc3c([nH]c4ccc(C)cc43)c2=O)CC1	0	0	-	0	0	-
CCOc1ccc(Oc2ccccc2NS(=O)(=O)c2ccc(CCC(=O)O)cc2)cc1	35µM	0	0[11.6 µM]	0	-	0
COc1ccc(S(=O)(=O)N(CCc2ccccc2)CC(=O)Nc2cc(Cl)ccc2C)cc1	0	89µM	-	?	0	-
CCCC(=O)Nc1ccc(C(=O)N/N=C/c2ccc([N+](=O)[O-])o2)cc1	?	?	0[11.6 µM]	0	44.7µM	0
O=C1c2ccccc2C(=O)C2OC12 (centres undefined)	-	-	-	-	70.8µM	-
O=C(CSc1ccc(-c2nc3ccccc3[nH]2)cn1)Nc1ccc(S(=O)(=O)NC2CC2)cc1	?	?	0	0	18µM	0
Cc1c(Br)c([N+](=O)[O-])nn1C(C)C(=O)N1CCCc2ccccc21 (centres undefined)	0	0	0	0	0	-
CCOc1ccc(-c2nnc3ccc(SCC(=O)NCc4ccco4)nn23)cc1	?	?	0	0	25µM	-
COc1cc(/C=C2\S/C(=N/S(=O)(=O)c3ccccc3)NC2=O)c([N+](=O)[O-])cc1OC	22.4µM	?	?	0	0	-54.9
CCS(=O)(=O)c1nc(S(=O)(=O)c2ccc(Cl)cc2)c(NCCN2CCOCC2)s1	0	0	0	0	0	0
Cc1c(CCC(=O)O)c(=O)oc2cc3occ(-c4ccc(F)cc4)c3cc12	0	?	?	0	?	0
COc1ccccc1-c1cn(CC[C@H]2CC[C@@H](NS(=O)(=O)c3ccccc3C)[C@@H](CO)O2)nn1	-	-	0	-	-	0
CC(=O)Oc1cc(-c2coc3cc(OC(C)=O)c(OC(C)=O)c(OC(C)=O)c3c2=O)cc(OC(C)=O)c1OC(C)=O	-	-	-	0.35µM	-	-
O=C1c2cccnc2-c2ncccc21	0	0	0	0	0	0
O=C(CCn1nnc2ccccc21)Nc1nnc(COc2ccccc2F)s1	0	0	0	0	0	0
COc1ccc(C=Nc2ccc3[nH]ncc3c2)c(O)c1	0	0	0	0	0	0
COc1cc(NC(=O)CSc2nnc3c(n2)[nH]c2ccc(OC)cc23)cc(OC)c1	-	0	-	0	-	-
SMILES	POLH inh	Pol iota inh	WRN helicase inh	POLK inh	Pol beta inh	PI5P4Ka inh
O=C1C=CC(=O)N1c1ccc(OC(F)F)cc1	0	0	32µM	0	0	?
Cc1cc(=O)n(CCCc2ccccc2)[nH]1	0	10µM	0	0	-	0
Cc1ncnc2nc[nH]c12	-	0	-	0	-	-
Nc1ncccc1C(=O)OCC(=O)NC1CCCCCC1	79.4µM	0	0[11.6 µM]	0	-	?
CC(C)C(=O)Nc1ccc(C(=O)NNC(=O)C(c2ccccc2)c2ccccc2)cc1	0	79µM	0[11.6 µM]	0	?	-
O=C1/C(=C/c2cccnc2)SC(=S)N1CC1CCCO1 (centres undefined)	0	0	0	0	0	0
CCCCCCC[n+]1c(/C=C/c2ccc(N(C)C)cc2)sc2ccccc21	-	79.4µM	-	39.8µM	-	-
C#Cc1ccc([C@@H]2C=C(C(=O)OCC=C)O[C@H](OCCCCO)C2)cc1	?	?	0	?	18µM	?
CN(C)c1ccc(C=Nc2cncc3ccccc23)cc1	-	0	-	0	-	-
Cc1c(Br)c(O)c(Br)c2sc(=O)oc12	?	6.31µM	0	?	20µM	-69.0
C/C(=N\NC(=O)c1cc2ccccc2cc1O)c1cc2ccccc2o1	56µM	22µM	?	79µM	7.1µM	-91
COc1cc(-c2noc(-c3ccc(N(C)C)c([N+](=O)[O-])c3)n2)cc(OC)c1OC	0	?	-	0	28µM	-
Cc1ccc(C(=O)c2ccccc2C(=O)O)cc1C	0	0	0	0	0	0
Cc1ccc(NC(=C(C#N)C#N)c2ccccc2)cc1	0	-	0	-	-	0
COc1ccc(S(=O)(=O)N(C)C)cc1NC(=O)Cc1ccc(S(=O)(=O)N2CCOCC2)s1	0	0	0	0	-	0
